{"source": "PubChem BioAssay AID463116", "about": "(University of Pittsburgh Molecular Library Screening Center, 2010)", "note": "Out of some 1,000 compounds screened, about 710 (71%) were called active. Inconclusive results (about 7%) are left out.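 How the source made its calls: active means inhibition of receptor movement into the nucleus at or above a set limit in both runs, with normal cell brightness and cell count; inconclusive means limit reached in only one run, brightness and count normal; inactive means the rest.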 The set was probably picked from earlier hits. Only a sample is shown."}
{"assay": "blockers of dexamethasone-driven GR-EGFP nuclear import – imaging, high-content imaging, GR-EGFP cells, confirmation (AID 463116);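 on inhibition: dexamethasone at 1 µM final in well for 30 min; nuclear minus cytoplasmic GR-EGFP mean intensity difference in channel 2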", "settings": "3617.4 GR-EGFP nuclear translocation imaging, dexamethasone-induced, at 20 µM; inhibition: stronger effect = higher value; z-score: measured here: cell count per field"}
{"smiles": "C[C@@H]1C[C@@H]2O[C@H]2/C=C\\C=C\\C(=O)Cc2c(Cl)c(O)cc(O)c2C(=O)O1", "inhibition": "90.1% (active)", "z-score": -0.431}
{"smiles": "Cc1cc(C)nc(S/C=C/C(=O)c2ccccc2)n1", "inhibition": "68.4% (active)", "z-score": 1.05}
{"smiles": "O=C(CCl)Nc1cccc(CP(=O)(c2ccccc2)c2ccccc2)c1", "inhibition": "63.6% (active)", "z-score": 0.239}
{"smiles": "CC1(C)CCSC(/C=C/c2ccccc2)=N1", "inhibition": "90.7% (active)", "z-score": -0.988}
{"smiles": "N#C/C(=C/c1ccc(N2CCCCC2)o1)C(=O)NCCc1c[nH]c2ccccc12", "inhibition": "96.8% (active)", "z-score": 0.0808}
{"smiles": "C=CS(=O)c1sc(Cl)c(N2CCOCC2)c1[N+](=O)[O-]", "note": "(stereo unspecified)", "inhibition": "83.2% (active)", "z-score": -0.577}
{"smiles": "O=C(CCl)N(Cc1cccc([N+](=O)[O-])c1)c1cccc(Cl)c1", "inhibition": "84.8% (active)", "z-score": 0.159}
{"smiles": "COC(=O)/C=C\\C(=O)Nc1cccc([N+](=O)[O-])c1", "inhibition": "77.7% (active)", "z-score": -1.06}
{"smiles": "CCC1=C/C(=C\\c2ccc3c(c2)OCO3)C(=O)S1", "inhibition": "30.5% (inactive)", "z-score": 0.474}
{"smiles": "Cc1cc(C(=O)NCCc2ccc(Cl)cc2)n(-c2ccccc2)n1", "inhibition": "16.2% (inactive)", "z-score": 0.17}
{"smiles": "Cc1[nH]c(=O)c(C(=O)/C=C/c2ccccc2)c2c1CCCC2", "inhibition": "71.9% (active)", "z-score": 0.213}
{"smiles": "Nc1ccccc1SC(C[N+](=O)[O-])c1ccccc1", "note": "(stereo unspecified)", "inhibition": "71.2% (active)", "z-score": -0.448}
{"smiles": "COc1ccc(-c2cc(C(F)(F)F)nc(S(C)(=O)=O)n2)cc1OC", "inhibition": "51.4% (active)", "z-score": 0.253}
{"smiles": "CCN1/C(=C/c2ccc3ccc(C)cc3[n+]2CC)Sc2ccccc21", "inhibition": "99.7% (active)", "z-score": 0.0317}
{"smiles": "COc1ccc(C(=O)NCC(=O)N/N=C/c2ccc([N+](=O)[O-])o2)cc1OC", "inhibition": "59.2% (active)", "z-score": -0.0055}
{"smiles": "COc1ccc(NC(=O)/C(Cl)=C(/Cl)S(=O)Cc2ccc(C)cc2)cn1", "note": "(stereo unspecified)", "inhibition": "76.8% (active)", "z-score": 0.179}
{"smiles": "Cc1cccc(Oc2c([N+](=O)[O-])c(=O)n(C)c3ccccc23)c1", "inhibition": "65.6% (active)", "z-score": 0.355}
{"smiles": "COc1cc2c(cc1O)C(SC)=NC(C)(C)C2", "inhibition": "79.1% (active)", "z-score": 0.013}
{"smiles": "CC(C)(C)C1C/C(=C/c2ccco2)C(=O)/C(=C/c2ccco2)C1", "note": "(stereo unspecified)", "inhibition": "184% (inactive)", "z-score": 0.226}
{"smiles": "Cc1cc(C)c2c3c(sc2n1)C(c1ccccc1)C(C#N)=C(N)O3", "note": "(stereo unspecified)", "inhibition": "23.6% (inactive)", "z-score": 0.166}
{"smiles": "CC1=C/C(=N\\OS(=O)(=O)c2ccccc2)C=CC1=O", "inhibition": "85.1% (active)", "z-score": 0.68}
{"smiles": "O=C(/C=C/Sc1ncn[nH]1)c1ccc(Cl)cc1", "inhibition": "69.1% (active)", "z-score": 0.228}
{"smiles": "Nc1c(C(=O)c2cccs2)sc2nsc(SCCN3CCCCC3)c12", "inhibition": "91.8% (active)", "z-score": 0.159}
{"smiles": "O=C(Nc1ccccc1)c1nnsc1S(=O)(=O)c1ccc(Cl)cc1", "inhibition": "38.8% (inactive)", "z-score": -5.42}
{"smiles": "O=S1(=O)CCC(NC(=S)SCc2ccccc2Br)C1", "note": "(stereo unspecified)", "inhibition": "67.1% (active)", "z-score": -0.249}
{"smiles": "COc1ccc(-c2csc3nc(-c4ccccc4F)oc(=O)c23)cc1OC", "inhibition": "76.8% (active)", "z-score": 0.201}
{"smiles": "Clc1cccc(-c2nc3nc4ccccc4nc3n2Cc2ccco2)c1", "inhibition": "12.8% (inactive)", "z-score": 0.105}
{"smiles": "CCOC(=O)C(=Cc1ccccc1OC)C(=O)OCC", "inhibition": "82.2% (active)", "z-score": 0.778}
{"smiles": "O=[N+]([O-])c1cc(S(=O)(=O)CCCN2CCOCC2)ccc1F", "inhibition": "80.5% (active)", "z-score": 0.409}
{"smiles": "COc1ccc(C(CCN(Cc2ccc(OC)c(OC)c2)C(=O)CCl)c2ccccc2)cc1", "note": "(stereo unspecified)", "inhibition": "90.9% (active)", "z-score": -0.513}
{"smiles": "Cc1cc(-c2n[nH]c(=S)n2/N=C/C(Br)=C/c2ccccc2)n[nH]1", "inhibition": "80.8% (active)", "z-score": 0.326}
{"smiles": "Oc1c(C=Nc2cccc3nsnc23)ccc2ccccc12", "inhibition": "23.9% (inactive)", "z-score": 0.36}
{"smiles": "CC1CCN(C(=O)c2ccc(S(=O)(=O)Cc3cc(F)ccc3F)c([N+](=O)[O-])c2)CC1", "inhibition": "37.2% (inactive)", "z-score": 0.248}
{"smiles": "Cc1cccc2cc3c(N)c(C(=O)N4CCCc5ccccc54)sc3nc12", "inhibition": "97.1% (active)", "z-score": -0.357}
{"smiles": "Cn1c(=O)c([N+](=O)[O-])c(Oc2ccccc2)c2ccccc21", "inhibition": "77.8% (active)", "z-score": 0.222}
{"smiles": "O=C1C=C(c2ccc(Cl)cc2)C(=O)N1Nc1ccccc1", "inhibition": "81% (active)", "z-score": 1.03}
{"smiles": "CCN(CC)c1ccc2oc(=O)c(C)nc2c1", "inhibition": "82.6% (active)", "z-score": 0.353}
{"smiles": "O=C1/C(=C\\c2cccnc2)CN(Cc2ccccc2)C/C1=C\\c1cccnc1", "inhibition": "81.1% (active)", "z-score": 0.0646}
